{"source": "PubChem BioAssay AID1053119", "about": "(Broad Institute, 2014)", "note": "Potency and affinity values are given separately. Results filed as inconclusive are left out. Active and inactive are the calls of the source.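 How the source made its calls: active means signal loss from cell killing with fitted potency at or below twice the top valid dose; inconclusive means flat drop of 30 to 70%, or unreliable curve fit; inactive means opposite direction, flat within 30%, or weaker potency.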"}
{"experiment": "viability loss in A549 lung cancer cells – cell-based, cherry-picks, 26 µM top dose, cytotoxicity control, dose response (AID 1053119);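 further: 0% = neutral control wells and -100% = 10 µM mitoxantrone wells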", "conditions": "CellTiter-Glo ATP luminescence, 72 h; series mostly up to 26 µM; activity change, negative = cytotoxicity: at the top concentration"}
{"smiles": "Cc1ccc(NC(=O)COC(=O)c2cc(Cl)ccc2[N+](=O)[O-])c(C)c1", "activity change, negative = cytotoxicity": "-3.19% (inactive)"}
{"smiles": "COCC(=O)Nc1ccc2c(c1)C(=O)N(C)[C@@H]1CC[C@H](CC(=O)NCc3ccccc3Cl)O[C@H]1CO2", "activity change, negative = cytotoxicity": "1.18% (inactive)"}
{"smiles": "COc1ccccc1CC(=O)OC(C)C(=O)Nc1ccc(S(=O)(=O)N2CCCCC2)cc1", "note": "(configuration not stated)", "activity change, negative = cytotoxicity": "24.9% (inactive)"}
{"smiles": "CCN(Cc1ccncc1)C(=O)c1ccc2c(c1)S(=O)(=O)c1ccccc1C2=O", "activity change, negative = cytotoxicity": "-3.23% (inactive)"}
{"smiles": "CO[C@H]1CN(C)C(=O)c2ccc(NC(=O)Nc3cc(Cl)cc(Cl)c3)cc2OC[C@H](C)NC[C@@H]1C", "activity change, negative = cytotoxicity": "-0.958% [at 8 µM] (inactive)"}
{"smiles": "O=S(=O)(c1cccc(F)c1)N1CC[C@H]2[C@H](CO)Nc3ccc(-c4cccc(F)c4)cc3[C@H]21", "activity change, negative = cytotoxicity": "-1.9% (inactive)"}
{"smiles": "C[C@H](CO)N1C[C@H](C)[C@H](CN(C)C)Oc2cc(C#C[C@@H](C)O)ccc2S1(=O)=O", "activity change, negative = cytotoxicity": "14.3% (inactive)"}
{"smiles": "COCC(=O)Nc1ccc2c(c1)C(=O)N(C)[C@H]1CC[C@H](CC(=O)NCc3ccccc3Cl)O[C@@H]1CO2", "activity change, negative = cytotoxicity": "-12% [at 23.5 µM] (inactive)"}
{"smiles": "O=C(Nc1nc(-c2ccncc2)cs1)C1COc2ccccc2O1", "note": "(configuration not stated)", "activity change, negative = cytotoxicity": "-13.6% (inactive)"}
{"smiles": "O=C(CCC(=O)c1cccs1)NCc1cccnc1", "activity change, negative = cytotoxicity": "2.94% (inactive)"}
{"smiles": "O=C(CSc1nc2ncc(Cl)cc2[nH]1)c1c[nH]c2ccccc12", "activity change, negative = cytotoxicity": "3.79% (inactive)"}
{"smiles": "COCC(=O)Nc1ccc2c(c1)C(=O)N(C)[C@H]1CC[C@@H](CC(=O)NCc3ccccc3Cl)O[C@H]1CO2", "activity change, negative = cytotoxicity": "-4.72% (inactive)"}
{"smiles": "N#C[C@@H]1[C@H](c2ccccc2C2=CCCCC2)[C@@H](CO)N1S(=O)(=O)c1ccccc1", "activity change, negative = cytotoxicity": "-11.7% (inactive)"}
{"smiles": "Nc1c(C(=O)NCc2ccco2)nnn1Cc1ccccc1", "activity change, negative = cytotoxicity": "-6.95% (inactive)"}
{"smiles": "C[C@H](O)C#Cc1ccc2c(c1)O[C@H](CN(C)C)[C@H](C)CN([C@H](C)CO)S2(=O)=O", "activity change, negative = cytotoxicity": "14.7% (inactive)"}
{"smiles": "Cc1ccc(N(CC(=O)NCc2ccco2)S(=O)(=O)c2ccccc2)cc1", "activity change, negative = cytotoxicity": "-5.49% (inactive)"}
{"smiles": "C[C@@H]1CN([C@H](C)CO)C(=O)c2cc(-c3ccccc3)cnc2O[C@H]1CN(C)Cc1ccccc1", "activity change, negative = cytotoxicity": "-7.15% (inactive)"}
{"smiles": "Cc1ccc(CS(=O)Cc2ccc(C(=O)NC3CCCC(C)C3C)o2)cc1", "note": "(configuration not stated)", "activity change, negative = cytotoxicity": "6.25% (inactive)"}
{"smiles": "Cc1cccc(N2CCN(S(=O)(=O)c3cn(C)cn3)CC2)c1C", "activity change, negative = cytotoxicity": "-6.39% (inactive)"}
{"smiles": "COc1ccc(C)cc1N(CC(=O)Nc1cccc(N(C)S(C)(=O)=O)c1)S(C)(=O)=O", "activity change, negative = cytotoxicity": "-12.4% (inactive)"}
{"smiles": "CCc1ccc(NC(=O)CSc2nnc(-c3ccco3)o2)cc1", "activity change, negative = cytotoxicity": "-8.55% (inactive)"}
{"smiles": "COc1cccc(CNC(=O)CCc2nnc3ccc(NCCCN4CCCC4=O)nn23)c1", "activity change, negative = cytotoxicity": "-2.93% (inactive)"}
{"smiles": "O=c1c2cc(N3CCOCC3)ccc2[nH]c(=S)n1Cc1ccc(Cl)cc1", "activity change, negative = cytotoxicity": "0.921% (inactive)"}
{"smiles": "CC1(C)Cc2c(C#N)c(SCC(=O)c3ccccc3)nc(N3CCOCC3)c2CS1", "activity change, negative = cytotoxicity": "5.56% (inactive)"}
{"smiles": "Cc1ccc(C(O)c2ncc(-c3cccc4ccccc34)[nH]2)cc1F", "note": "(configuration not stated)", "activity change, negative = cytotoxicity": "-1% (inactive)"}
{"smiles": "Cc1cccc(NC(=O)c2ccc(S(=O)(=O)N3CCCCC3)cc2)n1", "activity change, negative = cytotoxicity": "-1.35% (inactive)"}
{"smiles": "COC(=O)C[C@H]1CC[C@H]2[C@@H](COc3ccc(NC(=O)Cc4cccs4)cc3C(=O)N2C)O1", "activity change, negative = cytotoxicity": "4.07% (inactive)"}
{"smiles": "CO[C@@H]1CN(C)C(=O)c2cc(NC(=O)Nc3ccc(Cl)c(Cl)c3)ccc2OC[C@H](C)NC[C@@H]1C", "activity change, negative = cytotoxicity": "-4.37% (inactive)"}
{"smiles": "C[C@@H]1CN([C@@H](C)CO)C(=O)c2cc(-c3ccccc3)cnc2O[C@@H]1CN(C)Cc1ccccc1", "activity change, negative = cytotoxicity": "-4.5% (inactive)"}
{"smiles": "COc1ccccc1CNc1nc(NCc2cnc(C)cn2)c2sccc2n1", "activity change, negative = cytotoxicity": "0.101% (inactive)"}
{"smiles": "O=C(NCCS(=O)(=O)N1CCN(c2ccc(F)cc2)CC1)c1ccc(Br)o1", "activity change, negative = cytotoxicity": "-7.54% (inactive)"}
{"smiles": "COc1cccc(-c2ccc3c(c2)[C@H]2[C@H](CCN2S(=O)(=O)c2cccc(OC)c2)[C@H](CO)N3)c1", "activity change, negative = cytotoxicity": "-8.97% (inactive)"}
{"smiles": "COc1ccc(-c2oc3ncnc(NCCCN4CCOCC4)c3c2-c2ccc(OC)cc2)cc1", "activity change, negative = cytotoxicity": "-31% (inactive)"}
{"smiles": "CC1CN(C(=O)c2cc3c(=O)n4ccccc4nc3n2C)CC(C)O1", "note": "(configuration not stated)", "activity change, negative = cytotoxicity": "-14.9% (inactive)"}
{"smiles": "COCC(=O)Nc1ccc2c(c1)C(=O)N(C)[C@H]1CC[C@H](CC(=O)NCc3ccccc3Cl)O[C@H]1CO2", "activity change, negative = cytotoxicity": "-11.8% (inactive)"}
{"smiles": "C[C@@H]1CN([C@H](C)CO)C(=O)c2cc(-c3ccccc3)cnc2O[C@H]1CN(C)C(=O)c1cccc(F)c1", "activity change, negative = cytotoxicity": "-3.54% (inactive)"}
{"smiles": "COc1cccc(-c2ccc3c(c2)[C@@H]2[C@@H](CCN2S(=O)(=O)c2cccc(OC)c2)[C@H](CO)N3)c1", "activity change, negative = cytotoxicity": "-8.83% (inactive)"}
